Assay outcomes (PubChem)
Shown are actives, neighbours in structure and some others; about 12% of the full set was active somewhere.
WT yeast gro inh – growth inhibition of WT yeast, mitochondrial fusion screen; hit rate 2.1% among 190,000; mitochondrial fusion phenotypic screen, WT strain; AID 1362; inhibition, % at 10 µM; in the data active = inhibition above about 58%; tested in S. cerevisiae
Lmaj promast – inhibitors of Leishmania major promastigote growth. Leishmania major promastigotes, resazurin fluorescence viability. inhibition, % at 10 µM. hit rate 9% among 200,000. AID 1063; in the data active = inhibition above about 50%;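 note: promastigotes grown with compound for 44 hours at 28 °C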
ROMK primary – modulators of human ROMK potassium channel | P48048 | AID 1918 | Tet-inducible ROMK, thallium flux fluorescence; actives lie on both sides | hit rate 2% among 130,000 | B-score at 10 µM;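 active = signal ratio slope over the read window, or its plate-corrected B-score, at least 3 SD from the plate mean, either direction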;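 note: B-score of the F/F0 ratio slope over 7 to 12 s after thallium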
KCC2 mod – modulators of human KCC2 chloride dependent transport | B-score of Tl+ flux slope (higher = more flux/activation; lower = inhibition) at 10 µM | AID 1456 | KCC2 cells, thallium flux FluoZin-2 fluorescence | Q9H2X9 | hit rate 2.2% among 190,000;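 active = thallium flux slope and its plate-corrected score both differing from the plate sample mean at a set confidence after two filtering rounds, in either direction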;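 note: slope of fluorescence scaled to starting intensity during 10 to 20 s after thallium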
Target sequence (Q9H2X9 whole entry, looked up): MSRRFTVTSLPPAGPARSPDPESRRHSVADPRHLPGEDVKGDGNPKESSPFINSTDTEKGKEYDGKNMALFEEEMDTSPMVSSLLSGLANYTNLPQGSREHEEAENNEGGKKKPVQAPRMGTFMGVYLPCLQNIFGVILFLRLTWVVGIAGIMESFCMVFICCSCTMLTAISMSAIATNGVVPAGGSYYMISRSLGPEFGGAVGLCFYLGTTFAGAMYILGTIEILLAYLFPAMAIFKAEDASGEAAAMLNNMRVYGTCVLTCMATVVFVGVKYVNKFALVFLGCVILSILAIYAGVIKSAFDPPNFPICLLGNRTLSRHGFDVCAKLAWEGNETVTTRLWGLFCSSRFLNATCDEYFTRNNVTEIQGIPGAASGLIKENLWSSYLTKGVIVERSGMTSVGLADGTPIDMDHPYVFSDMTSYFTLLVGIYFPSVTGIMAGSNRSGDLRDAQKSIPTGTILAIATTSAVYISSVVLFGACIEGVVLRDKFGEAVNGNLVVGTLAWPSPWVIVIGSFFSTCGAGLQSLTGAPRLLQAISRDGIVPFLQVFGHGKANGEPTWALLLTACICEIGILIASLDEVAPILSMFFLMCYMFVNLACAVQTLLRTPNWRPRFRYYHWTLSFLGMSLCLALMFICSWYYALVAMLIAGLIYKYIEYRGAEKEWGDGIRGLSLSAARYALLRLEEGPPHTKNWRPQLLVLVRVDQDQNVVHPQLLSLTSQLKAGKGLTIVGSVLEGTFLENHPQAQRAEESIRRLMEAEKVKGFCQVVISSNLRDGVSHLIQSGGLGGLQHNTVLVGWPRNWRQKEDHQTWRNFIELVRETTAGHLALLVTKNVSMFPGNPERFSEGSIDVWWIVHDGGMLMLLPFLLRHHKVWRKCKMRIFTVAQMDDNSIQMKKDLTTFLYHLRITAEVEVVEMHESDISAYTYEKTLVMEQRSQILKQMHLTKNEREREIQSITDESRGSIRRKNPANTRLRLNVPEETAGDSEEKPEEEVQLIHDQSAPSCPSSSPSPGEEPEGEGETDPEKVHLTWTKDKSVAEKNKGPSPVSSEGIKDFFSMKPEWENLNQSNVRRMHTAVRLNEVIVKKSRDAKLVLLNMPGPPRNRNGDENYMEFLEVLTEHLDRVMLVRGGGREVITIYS
m-calpain inh – inhibitors of pig calpain II; purified calpain II, fluorogenic peptide substrate, 30 min; hit rate 0.37% among 220,000; AID 1236; inhibition, % at 16 µM;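 active = inhibition above about 50%, limit read from the data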
Numbers stand for hits.

Results for CCSCc1nnc(SCC(=O)Nc2ccc(F)cc2)n1CC ?
WT yeast gro inh: inactive; Lmaj promast: inactive; ROMK primary: inactive; KCC2 mod: inactive; m-calpain inh: inactive

What do the screens show for `COc1ccc(S(=O)(=O)N2CCCCCC2)cc1N(C)S(=O)(=O)c1ccc(C)cc1`?
WT yeast gro inh: inactive; Lmaj promast: 51; KCC2 mod: inactive; m-calpain inh: inactive

How did Cc1nc2ccccc2nc1OCc1cccc([N+](=O)[O-])c1 do in these assays?
WT yeast gro inh: inactive; Lmaj promast: inactive; ROMK primary: inactive; KCC2 mod: inactive; m-calpain inh: inactive

How did CC(=O)c1cccc(NC(=S)NC(=O)CC(C)C)c1 do in these assays?
WT yeast gro inh: inactive; Lmaj promast: inactive; ROMK primary: inactive; KCC2 mod: inactive; m-calpain inh: inactive

Results for COc1ccc2nc(Sc3c([N+](=O)[O-])nc(C)n3Cc3ccccc3)[nH]c2c1 ?
WT yeast gro inh: inactive; Lmaj promast: 86.9; ROMK primary: inactive; m-calpain inh: inactive

What do the screens show for `CC(C)N(CC#CCC(O)(c1ccccc1)c1ccccc1)C(C)C`?
WT yeast gro inh: inactive; Lmaj promast: 87.8; ROMK primary: inactive; KCC2 mod: inactive; m-calpain inh: inactive

Results for NC(=O)c1ccsc1NC(=O)c1coc2ccccc2c1=O ?
WT yeast gro inh: inactive; Lmaj promast: inactive; ROMK primary: inactive; KCC2 mod: inactive; m-calpain inh: inactive

Results for Cc1ccc(Nc2nnc(SCC(=O)Nc3cccnc3Cl)s2)cc1C ?
WT yeast gro inh: inactive; Lmaj promast: 82.9; ROMK primary: inactive; KCC2 mod: inactive; m-calpain inh: inactive

What do the screens show for `C(#Cc1ccccc1)C[N+]1(CC#Cc2ccccc2)CCCCC1`?
WT yeast gro inh: inactive; Lmaj promast: 100; ROMK primary: inactive; KCC2 mod: inactive; m-calpain inh: inactive

How did CCN(CC)S(=O)(=O)c1cc(NC(=O)C(C)N2CCN(Cc3ccc4c(c3)OCO4)CC2)ccc1C (stereo not drawn) do in these assays?
WT yeast gro inh: inactive; Lmaj promast: 88.3; ROMK primary: inactive; KCC2 mod: inactive; m-calpain inh: inactive

What do the screens show for `Cc1ccc(S(=O)(=O)c2c(N)n(CCCO)c3nc4ccccc4nc23)cc1`?
WT yeast gro inh: inactive; Lmaj promast: 73.0; ROMK primary: inactive; KCC2 mod: inactive; m-calpain inh: inactive

What do the screens show for `O=C(N=Nc1c(O)[nH]c2ccc(Br)cc12)c1cc(-c2cccc3ccccc23)n[nH]1`?
WT yeast gro inh: inactive; Lmaj promast: 66.2; KCC2 mod: inactive; m-calpain inh: inactive

Results for O=C(c1cccnc1)N(Cc1ccccc1)c1ccccc1 ?
WT yeast gro inh: inactive; Lmaj promast: inactive; ROMK primary: inactive; m-calpain inh: inactive

Results for OCC1(Cc2ccccc2)CCN(C2CCN(c3ccc(F)c(F)c3)CC2)CC1 ?
WT yeast gro inh: inactive; Lmaj promast: 98; KCC2 mod: inactive; m-calpain inh: inactive

What do the screens show for `Cn1cnnc1SCC(=O)NCCc1ccc(Cl)cc1Cl`?
WT yeast gro inh: inactive; Lmaj promast: inactive; ROMK primary: inactive; KCC2 mod: inactive; m-calpain inh: inactive

How did Cc1c(N2C(=O)CS/C2=N\N=C\c2ccc(Cl)cc2)c(=O)n(-c2ccccc2)n1C do in these assays?
WT yeast gro inh: inactive; Lmaj promast: 77; m-calpain inh: inactive

How did Cc1ccc(NC(=O)NCC2CCN(Cc3cccc(Cl)c3)CC2)c(Cl)c1 do in these assays?
WT yeast gro inh: inactive; Lmaj promast: 84.4; ROMK primary: inactive; KCC2 mod: inactive; m-calpain inh: inactive

How did CCCN1CC=C2C(C#N)=C(N)C(C#N)(C#N)C(c3cccc(OC)c3OC)C2C1 (stereo not drawn) do in these assays?
WT yeast gro inh: inactive; Lmaj promast: inactive; KCC2 mod: inactive; m-calpain inh: inactive

How did COc1ccccc1NS(=O)(=O)c1cc(NC(=O)Nc2ccc(Cl)cc2Cl)ccc1N1CCCCC1 do in these assays?
WT yeast gro inh: inactive; Lmaj promast: 99; KCC2 mod: inactive; m-calpain inh: inactive

What do the screens show for `CCCNC(=O)NC(C)C12CC3CC(CC(C3)C1)C2` (stereo not drawn)?
WT yeast gro inh: inactive; Lmaj promast: inactive; KCC2 mod: inactive; m-calpain inh: inactive

How did O=C(NCCc1c[nH]c2ccccc12)OCCSS(=O)(=O)O do in these assays?
WT yeast gro inh: inactive; Lmaj promast: inactive; ROMK primary: inactive; KCC2 mod: inactive; m-calpain inh: inactive
